# Reference: the OligoGym collection
# Target: SLC26A5
# Test: pooled miR-30 sensor sort-seq; sequence = guide strand
# Conditions: shRNA
row,Sequence,sensor-assay potency score (higher = more potent)
1,TTGTCCTTTGTGTGTAGTCTTT,-0.811
2,TATACAAGTCGCTATTTGCATA,-1.73
3,TTGTGTGTAGTCTTTCCTGGAG,-0.0771
4,TTTCGTTTTAATGCATTGCTAT,-0.563
5,TTCTGCAACACAGCAACTGTAC,-0.438
6,TTAATGAGGCCAAACAACCTGC,-0.462
7,TTTCCAAGGACTTTGTAGCTTG,-0.312
8,TATCATCTGGTACTAATCGAAC,-1.32
9,TAGTCTTTCCTGGAGGACCGGA,-0.913
10,TAAATCTTTGCATTTCCTCAGG,-0.693
11,TTGCATAGTAAATTGGTGCATT,-0.361
12,TAACATTCTGCAACACAGCAAC,-0.753

# Target: SLC26A8
# Test: as above
# Conditions: shRNA
row,Sequence,sensor-assay potency score (higher = more potent)
1,TTGATTTTTCTGAGACACGGAC,-0.723
2,TTAGGTAGTAAACATTTACAAA,-1.21
3,TTGAGCTTCATCTCTTTGGAGA,-0.991
4,TAGTCCTAGCAATAGCACCAGT,-1.08
5,TTTATTTTCAAATCGCTCTGTG,0.487
6,TAATCGATACATACACATCCAT,-0.25
7,TTGAATTGTCATTCTTGTCTGT,0.809
8,TTTACAAATGTAATTGAGCTGC,-0.345
9,TTTTATATCTTGAATTGTCATT,-1.25
10,AATCGATACATACACATCCATT,-1.59
11,TTATCCTGGATAATAGTCCTAG,-0.541
12,TGAATTGTCATTCTTGTCTGTT,-0.0701

# Target: SLC27A5
# Test: as above
# Conditions: shRNA
row,Sequence,sensor-assay potency score (higher = more potent)
1,TGTTGTAGTAAACGTCGCCCGA,-0.779
2,TTGTCCAGTACAAACAGAGGGT,-0.338
3,TATGTGTCCGGTCCTCTGGTTG,-1.24
4,TTGCAAGAAGTCCACCTGCGAC,-1.49
5,TAGTCCATTGCCCATTGCCAGG,-1.83
6,TATTCTGCCACTGCTACAGGGC,-0.565
7,TAAACCACATCATCAGCTGTGG,-0.167
8,TTCATCAGTTTGAACGTGCTGG,0.535
9,TACAGGATCACTGTCACGCCAT,-0.0663
10,TAGTTGACTAAGCCCATGTTGC,-0.878
11,TTGACTAAGCCCATGTTGCCTT,-0.405
12,TTGTAGTAAACGTCGCCCGATT,-1.15

# Target: SLC28A2
# Test: as above
# Conditions: shRNA
row,Sequence,sensor-assay potency score (higher = more potent)
1,TTCCAGGACATTCCTCTCCTTC,-1.16
2,TTGGGAAGGAGACACAGTCAGC,-1.18
3,TCTTCTTGAACAATCTGGCGTG,-0.29
4,TTGTTGTAGAATCCACAGCAGT,-1.13
